The values that follow come from PubChem BioAssay (EPA / NIEHS).

The structures appear in SMILES notation. Results filed as inconclusive are left out. The source made the active and inactive calls. The calls were made as follows: active = hit-call score of the fitted dose curve at least 0.9, where 1 is the maximum; inconclusive = response in the unintended direction; inactive = score below 0.9.

The assay in a line: ACEA_ER_AUC_viability: ACEA Biosciences xCELLigence Real-Time Cell Analysis on Estrogen Receptor Agonism for Viability (AID 2283782).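 Also: hit means loss of impedance signal meaning reduced cell growth or viability.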 Put shortly:
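Viability endpoint: reduced impedance area under the curve relative to DMSO, recorded by real-time electrode sensing over ~80 h of continuous exposure. Duplicate plates of T47D in hormone-depleted medium; eight concentrations, 1:4 dilutions, 100 uM maximum.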
Turning to `CCCOC(=O)CC`, the call was inactive. As for `O=S(=O)(O)CCCN1CCOCC1`, the AC50 is 36.6 µM (active).

Take `OCCCO`: the molecule was classed as inactive. On to `CC1=CC(=O)[C@H]2C[C@@H]1C2(C)C`, for which the AC50 is 31 µM (active). As to `C=C1CC/C=C(\C)CC[C@@H]2[C@@H]1CC2(C)C`, the outcome was inactive.

Turning to `CCCCC/C=C\C=C\C(=O)OCC`, the half-maximal activity concentration (AC50) is 80.8 µM (active).

Take `O=C1CCC(=O)N1`: the AC50 was 50 µM (active). `CC/C=C\CCCCO`: the AC50 is 50 µM (active). Take `C=C(C)C(=O)OCCC[Si](OC)(OC)OC`: the result was inactive.

For the molecule `O=C(O)c1ccco1`, the AC50 was 50 µM (active). For `O=[N+]([O-])c1cc(N(CCO)CCO)ccc1NCCO`, the molecule was called inactive. On the same count and under the same terms, the entry for `CCCCOCC(C)OCC(C)O` (stereo not drawn) is “inactive”; for `CCCCC(CC)COC(=O)COc1ccc(Cl)cc1C` (stereo not drawn) it is “inactive”.

For the molecule `c1ccc2c(c1)-c1ccc3ccc4cccc5cc-2c1c3c45`, the result was inactive. In the case of `CCC(CC)CO`, the result was inactive.

`OCCN1CCOCC1`: the call was inactive. As to `Cc1cc(N)n(-c2ccccc2)n1`, the result was inactive.

Turning to `CC/C=C\CCCCCCCCCCOC(C)=O`, the result was inactive. Turning to `Brc1cc(Br)cc(Br)c1`, the call was inactive. For the molecule `CC(C)=CCCC(C)=CC(=O)O`, the outcome was inactive. Still for that read-out and setting: the entry for `CCOC(=O)CCCCCCCCC(=O)OCC` is “inactive”; for `CCCCOC(=O)C(C)OC(=O)CCC` (stereo not drawn) it is “inactive”; for `C=CCS(=O)(=O)O` it is “inactive”. Same read-out and setting: the entry for `CCOC(=O)COC(=O)c1ccccc1C(=O)OCC` is “inactive”. As for `O=S1(=O)CC=CC1`, the result was inactive. In the case of `CC/C=C\CCOC(C)OCC` (stereo not drawn), the molecule was called inactive. In the case of `[Cu+]`, the molecule was called inactive. As for `CC(=O)CCC=C(C)CCC=C(C)C`, the AC50 is 63.6 µM (active).

On to `c1ccc(Sc2ccccc2)cc1`, for which the AC50 was 83.4 µM (active).

For `NC(=O)NC(N)=O`, the result was inactive.

For the molecule `CCCCCCCCSCc1cc(C)c(O)c(CSCCCCCCCC)c1`, the call was inactive. `N#CCCNCCC#N`: the molecule was called inactive. With `Nc1ccn([C@H]2CC[C@@H](CO)O2)c(=O)n1`, the molecule was classed as inactive.

Consider `CN(C)CCCNCCCN(C)C`, for which the concentration at half-maximal activity (AC50) was 50 µM (active).

For the molecule `CCC(C)(C)c1cc(O)c(C(C)(C)CC)cc1O`, the AC50 is 72.7 µM (active). For the molecule `ClCCOCCOCCCl`, the outcome was inactive. In the case of `CC1=CC(C)C(C=O)C(C)C1` (stereo not drawn) (tested in a mixture with another compound), the AC50 is 50 µM (active). Turning to `C=C/C(C)=C/C/C=C(\C)CCC=C(C)C`, the AC50 is 89.9 µM (active).

For orientation: AC50 means the concentration giving half of the maximal activity seen.
